From PubChem BioAssay (NCI)
Compounds without any hit were thinned out: in the full panel of roughly 79,000, 15% have a hit. A number with no mark means an inactive call. The source made the active and inactive calls. Rule as the data show it: active = growth inhibition above about 70%; inactive = the rest.

Assay: NCI Yeast Anticancer Drug Screen. Data for the rad50 strain (AID 155);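 also: 0% = growth of vehicle-only cultures of the same strain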
Settings: S. cerevisiae rad50 strain growth inhibition; at 50.0 µM; active compounds read high
Outline: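 Growth of the mutant yeast was measured after compound exposure and referenced to vehicle-treated cultures.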

SMILES | growth inhibition
Clc1cccc[n+]1CCc1ccccc1 | 9.4%
COC(=O)c1c(C)ccc(C)c1C(=O)c1c(C)cc(C)cc1C | -14.6%
O=C1c2ccccc2C(=O)N1CC1(C(=O)O)NCCS1(=O)=O (stereo not given) | 3.3%
CCN(CC)c1ccc2c(c1)Oc1cc(N(CC)CC)ccc1C2c1ccccc1C(=O)O | -10.2%
C[n+]1ccccc1C(O)C(O)c1cccc[n+]1C (stereo not given) | 6.05%
C(=NC12CC3CC(CC(C3)C1)C2)C1CCCCC1 | -17.1%
CCCCCCCc1cc(OC(=O)c2c(C)cc(OC)cc2O)cc(O)c1C(=O)O | 13.4%
Cc1cccc(C)c1NC(=O)Nc1cccc(O)c1 | -1.4%
CC(C)(C)OC(=O)NCC(O)CNC(=O)OC(C)(C)C | -1.25%
NC(=O)N/N=C/c1ccc(Cl)cc1Cl | -3.7%
CCN(CC)CCCNc1c2c(nc3ccc(Cl)cc13)CCCC2 | -20.1%
Cc1ccc(S(=O)(=O)CC(=O)NC(N)=O)cc1 | -5%
NC(N)=NC(=S)Nc1ccc(Cl)cc1 | 21.6%
O=NN(CCOS(=O)(=O)c1ccc(Br)cc1)C(=O)NC1CCCCC1 | 32%
CC1COC(c2cc3c(cc2Cl)OCO3)O1 (stereo not given) | -12.4%
Cc1cc(C)n(/N=C/c2ccccc2[N+](=O)[O-])c(=O)c1C#N | 4.65%
Cc1cc(C)c(-c2c(C)cc(C)c([N+](=O)[O-])c2C)c(C)c1N | 98.1% (active)
c1ccc2cc3c(cc2c1)[nH]c1ccccc13 | -10.7%
CN(C)C(=O)C1C2CCCC(CC2)C1C(=O)N(C)C (stereo not given) | 13.7%
N#CCN(CCc1ccccc1)CCc1ccccc1 | 8.35%

SMILES | growth inhibition
Cc1nc(-c2nc(C(=O)NCCC[S+](C)C)cs2)cs1 | -11.5%
O=c1[nH]c(Nc2cccc(CO)c2)nc2nc[nH]c12 | 5.35%
CCn1c2ccccc2c2c(-c3ccccc3)cc3c(c21)C(=O)N(c1ccccc1)C3=O | -0.3%
C=C(C#N)C1OCC2OC(C)(C)OC21 (stereo not given) | 3.7%
COc1ccc(OC)c(/C=C/C2=C(C)C(=O)CC(c3cc(OC)ccc3OC)C2C)c1 (stereo not given) | 4.3%
CC(=O)OC1[C@H](OC(C)=O)C2=C(C)[C@@H](OC(C)=O)C[C@@]2(C(C)(C)O)[C@@H](OC(C)=O)[C@H]2[C@@]1(C)[C@@H](OC(C)=O)CC(OC(C)=O)[C@]21CO1 (stereo not given in full) | 3.4%
O=C1c2ccccc2-c2nc(-c3cccs3)cc3c2c1nc1ccccc13 | 41.2%
Cc1ccccc1NC(=O)C(=O)CC(=O)c1sc(Nc2ccccc2[N+](=O)[O-])nc1C | 8.8%
CC(C)CCC[C@@H](C)[C@H]1CC[C@H]2[C@@H]3CC[C@H]4C[C@@H](CCC=C(c5cc(Cl)c(O)c(C(=O)O)c5)c5cc(Cl)c(O)c(C(=O)O)c5)CC[C@]4(C)[C@H]3CC[C@]12C | 15.3%
Cc1cc(Cl)c(Cl)cc1NC(=O)c1c(Br)c(Br)c(Br)c(Br)c1C(=O)O | 0.7%
COC(=O)CCSSCCC(=O)OC | 2.15%
CCc1cc2c(c3c1CCC3=O)CC1(Cc3ccc(C)cc3C1)C2 (stereo not given) | -47.1%
COC(=S)OC1CC(n2cnc3c(N)ncnc32)OC1CO[Si](C)(C)C(C)(C)C (stereo not given) | -10.2%
Clc1cccc2nsnc12 | 12.9%
COC(=O)CCC(N)C(=O)NC(Cc1ccccc1)C(=O)NC(C)C(=O)NC1C(O)OC(CO)C(O)C1O (stereo not given) | 3.95%
O=C(Nc1ccccc1-c1n[nH]c(=S)[nH]c1=O)C(F)(F)F | -2.45%
c1ccc(SC2CCSc3ccccc3C2Sc2ccccc2)cc1 (stereo not given) | 3.2%
CCOC(SCC)C(O)C(O)C(O)C(O)CO (stereo not given) | -1.9%
COc1ccc(/C(C)=N/NC(N)=S)cc1OC | 6.65%
NC1CC(=O)c2c(Cl)sc(Cl)c21 (stereo not given) | 51.4%

Assay: NCI Yeast Anticancer Drug Screen. Data for the mec2-1 strain (AID 157)
Settings: S. cerevisiae mec2-1 strain, at 50.0 µM, active compounds read high
Outline: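 Using mec2-1 yeast: add compound, measure growth, express inhibition versus vehicle-treated cultures.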

SMILES | growth inhibition
Clc1cccc[n+]1CCc1ccccc1 | 22.9%
COC(=O)c1c(C)ccc(C)c1C(=O)c1c(C)cc(C)cc1C | 11.5%
O=C1c2ccccc2C(=O)N1CC1(C(=O)O)NCCS1(=O)=O (stereo not given) | -7.5%
CCN(CC)c1ccc2c(c1)Oc1cc(N(CC)CC)ccc1C2c1ccccc1C(=O)O | -32.6%
C[n+]1ccccc1C(O)C(O)c1cccc[n+]1C (stereo not given) | 1.65%
C(=NC12CC3CC(CC(C3)C1)C2)C1CCCCC1 | -24.8%
CCCCCCCc1cc(OC(=O)c2c(C)cc(OC)cc2O)cc(O)c1C(=O)O | -16.2%
Cc1cccc(C)c1NC(=O)Nc1cccc(O)c1 | 34.8%
CC(C)(C)OC(=O)NCC(O)CNC(=O)OC(C)(C)C | -6.6%
NC(=O)N/N=C/c1ccc(Cl)cc1Cl | -5.55%
CCN(CC)CCCNc1c2c(nc3ccc(Cl)cc13)CCCC2 | -9.35%
Cc1ccc(S(=O)(=O)CC(=O)NC(N)=O)cc1 | -1.1%
NC(N)=NC(=S)Nc1ccc(Cl)cc1 | 1.6%
O=NN(CCOS(=O)(=O)c1ccc(Br)cc1)C(=O)NC1CCCCC1 | 9.25%
CC1COC(c2cc3c(cc2Cl)OCO3)O1 (stereo not given) | -2.4%
Cc1cc(C)n(/N=C/c2ccccc2[N+](=O)[O-])c(=O)c1C#N | 9.4%
Cc1cc(C)c(-c2c(C)cc(C)c([N+](=O)[O-])c2C)c(C)c1N | 98.8% (active)
c1ccc2cc3c(cc2c1)[nH]c1ccccc13 | -26.4%
CN(C)C(=O)C1C2CCCC(CC2)C1C(=O)N(C)C (stereo not given) | 19.6%
N#CCN(CCc1ccccc1)CCc1ccccc1 | -9.95%

SMILES | growth inhibition
Cc1nc(-c2nc(C(=O)NCCC[S+](C)C)cs2)cs1 | -7.85%
O=c1[nH]c(Nc2cccc(CO)c2)nc2nc[nH]c12 | -11%
CCn1c2ccccc2c2c(-c3ccccc3)cc3c(c21)C(=O)N(c1ccccc1)C3=O | -8.95%
C=C(C#N)C1OCC2OC(C)(C)OC21 (stereo not given) | -4%
COc1ccc(OC)c(/C=C/C2=C(C)C(=O)CC(c3cc(OC)ccc3OC)C2C)c1 (stereo not given) | 12.3%
CC(=O)OC1[C@H](OC(C)=O)C2=C(C)[C@@H](OC(C)=O)C[C@@]2(C(C)(C)O)[C@@H](OC(C)=O)[C@H]2[C@@]1(C)[C@@H](OC(C)=O)CC(OC(C)=O)[C@]21CO1 (stereo not given in full) | 29.9%
O=C1c2ccccc2-c2nc(-c3cccs3)cc3c2c1nc1ccccc13 | 21.4%
Cc1ccccc1NC(=O)C(=O)CC(=O)c1sc(Nc2ccccc2[N+](=O)[O-])nc1C | -7.45%
CC(C)CCC[C@@H](C)[C@H]1CC[C@H]2[C@@H]3CC[C@H]4C[C@@H](CCC=C(c5cc(Cl)c(O)c(C(=O)O)c5)c5cc(Cl)c(O)c(C(=O)O)c5)CC[C@]4(C)[C@H]3CC[C@]12C | 8.35%
Cc1cc(Cl)c(Cl)cc1NC(=O)c1c(Br)c(Br)c(Br)c(Br)c1C(=O)O | 11.4%
COC(=O)CCSSCCC(=O)OC | -13.1%
CCc1cc2c(c3c1CCC3=O)CC1(Cc3ccc(C)cc3C1)C2 (stereo not given) | -54.5%
COC(=S)OC1CC(n2cnc3c(N)ncnc32)OC1CO[Si](C)(C)C(C)(C)C (stereo not given) | -8.25%
Clc1cccc2nsnc12 | -12.1%
COC(=O)CCC(N)C(=O)NC(Cc1ccccc1)C(=O)NC(C)C(=O)NC1C(O)OC(CO)C(O)C1O (stereo not given) | 15.8%
O=C(Nc1ccccc1-c1n[nH]c(=S)[nH]c1=O)C(F)(F)F | 2.05%
c1ccc(SC2CCSc3ccccc3C2Sc2ccccc2)cc1 (stereo not given) | -14.7%
CCOC(SCC)C(O)C(O)C(O)C(O)CO (stereo not given) | -4.2%
COc1ccc(/C(C)=N/NC(N)=S)cc1OC | -17.9%
NC1CC(=O)c2c(Cl)sc(Cl)c21 (stereo not given) | 35.7%
